Measurements as given in the supplement of paper PMC10338343.
± gives the standard deviation.

The sequences below were run on MILI (PIWIL2) piRISC loaded with L1MC piRNA (26 nt) (assay: pre-steady-state target cleavage rate (min^-1); guide: L1MC piRNA 5'p-UAACUAAAUACUAUGCAAGCUGUAGG; MIWI and MILI are mouse PIWI proteins and EfPiwi is from a freshwater sponge; tags in brackets are library labels; higher = faster piRNA-guided slicing of the target). Details: auxiliary factor: 500 nM mouse GTSF1.
In short: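 In Cleave-'n-Seq, a transcribed, DNA-blocked target RNA library (0.1 nM) was combined with 1 nM active affinity-purified piRISC bearing one synthetic guide, with or without 500 nM GTSF1 partner protein. Reactions ran in HEPES–potassium acetate buffer at 33 °C for 0–8 or 0–960 min. Uncleaved targets were sequenced and normalised to depth and to weakly complementary targets, three trials were pooled, and k3 was capped at 0.0001 min^-1. The pre-steady-state cleavage rate was obtained by fitting a burst-and-steady-state model.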
For UCCUCCUACAGCUUGCAUUCUAUUUAGUAA, the “pre-steady-state target cleavage rate” value was 0.0535 ± 0.017.
UCCUGGAUGUCGUAGCUUAGUAUUUAGUUA was tested, and the “pre-steady-state target cleavage rate” value was 0.0118 ± 0.0046.
With UCCUGGAUGUCCUUGCAUAGUUUUUUGUUA the “pre-steady-state target cleavage rate” value was 0.00821 ± 0.0052.
UCCUGGAUGUGCUUGCUUAGUAUUUAGAUA was tested, and the “pre-steady-state target cleavage rate” value was 0.141 ± 0.032.
For UCCUGCUACAGCUUGGUUAGUAUUUAGAAA, the “pre-steady-state target cleavage rate” value was 0.018 ± 0.007.
For UCCUGGAUGUCGAACCAUAGAAUUUAGUUA, the “pre-steady-state target cleavage rate” value was < 0.0001.
For UCCUGGAUCAGCUUGCAUAGUAAAUUCAAA, the “pre-steady-state target cleavage rate” value was 0.0136 ± 0.0055.
With UCCUGGAUCAGCUUGCAUAGUAUUAUGAAA the “pre-steady-state target cleavage rate” value was 0.0664 ± 0.016.
For UCCUGGAACAGCUUGGAUACUAUUUAGUUA, the “pre-steady-state target cleavage rate” value was 0.0744 ± 0.017.
With UCCUGGAUGUCGAAGCAUAGUAUAUUGUUA the “pre-steady-state target cleavage rate” value was 0.00971 ± 0.0047.
In the case of UCCUGCUACAGGAUGCAUAGUAUUUACAAA, the “pre-steady-state target cleavage rate” value is reported as 0.0053 ± 0.0037.
UCCUCCUACAGCUUGCAUAGUUAUUAGUAA was tested, and the “pre-steady-state target cleavage rate” value was 0.031 ± 0.011.

Same assay, conditions: auxiliary factor: none (no GTSF1)
For UCCUGGAUGUCGAACGUAUGAUUUUAGUUA, the “pre-steady-state target cleavage rate” value was < 0.0001.
With UCCUGGAUGUCGAUGAUAGUAUUUAGUUA the “pre-steady-state target cleavage rate” value was < 0.0001.
For UCCUGGUACAGCUUCGUUAGUAUUUAGAAA, the “pre-steady-state target cleavage rate” value was < 0.0001.
With UCCUGGAUGUCGAUGCAUAGUUAAUAGUUA the “pre-steady-state target cleavage rate” value was 0.00272 ± 0.0027.
